In the library only some 5.8% were active in any assay of this set; here they are far more common.
MCF10A rereplic: DNA re-replication induction in MCF 10a cells; MCF 10A DNA re-replication, Hoechst nuclear intensity, 48 h; Potency, µM (highest dose often 46.1 µM), without a hit: top-dose activity, positive = re-replication, usual class: activators; actives 2.9% (n = 350,000); AID 624296; also: % of control where 0% means no effect; nearly all actives have a fitted effect of over 50% in size
KB-3-1 tox: KB-3-1 parental cell cytotoxicity. KB-3-1 viability, CellTiter-Glo ATP luminescence, 72 h. Potency, µM (titrated, usually from 46.1 µM), hits mostly cytotoxic. actives 1.4% (n = 400,000); also: % is scaled to controls: 0 for no effect and ±100 for the full control effect; nearly all actives have a fitted effect of over 60% in size
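Cytotoxicity in the drug-sensitive parental line KB-3-1 was scored as loss of CellTiter-Glo luminescence following 72 h incubation with compound. Values come from curve fitting of normalized concentration-response data.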
ALOX12 inh: inhibitors of human 12S-lipoxygenase ALOX12. P18054. purified 12hLO, xylenol orange hydroperoxide absorbance. Potency, µM (top dose mostly 108 µM), without a hit: at the highest dose activity change, negative = inhibition, actives largely listed as inhibitors. actives 1.1% (n = 580,000). AID 1671190; also: % is scaled to controls: 0 for no effect and ±100 for the full control effect
Target sequence (P18054 whole entry, looked up): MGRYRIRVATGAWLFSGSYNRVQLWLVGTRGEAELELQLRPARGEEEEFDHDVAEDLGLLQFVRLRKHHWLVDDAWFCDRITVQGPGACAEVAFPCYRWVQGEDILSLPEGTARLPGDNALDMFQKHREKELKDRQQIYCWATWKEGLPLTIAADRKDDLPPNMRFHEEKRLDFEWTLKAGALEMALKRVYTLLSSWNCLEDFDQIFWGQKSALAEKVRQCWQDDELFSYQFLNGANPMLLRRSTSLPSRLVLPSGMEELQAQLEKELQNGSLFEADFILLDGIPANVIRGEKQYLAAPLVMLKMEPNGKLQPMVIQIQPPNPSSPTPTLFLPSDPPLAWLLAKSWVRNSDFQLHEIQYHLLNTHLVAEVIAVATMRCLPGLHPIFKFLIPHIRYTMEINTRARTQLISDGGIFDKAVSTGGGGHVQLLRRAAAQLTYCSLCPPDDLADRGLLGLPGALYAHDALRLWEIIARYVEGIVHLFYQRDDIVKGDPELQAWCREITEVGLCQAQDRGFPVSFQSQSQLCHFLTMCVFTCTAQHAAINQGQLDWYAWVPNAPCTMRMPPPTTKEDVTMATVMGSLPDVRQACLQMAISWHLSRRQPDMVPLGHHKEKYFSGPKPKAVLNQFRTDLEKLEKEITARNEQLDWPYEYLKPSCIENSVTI
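Purified human 12hLO (150 nM final) in 25 mM Hepes, 0.01% Triton X-100, pH 7.0 was preincubated 15 min at room temperature with compound. Then 40 uM arachidonic acid was added, 30 min. Hydroperoxide was read by Fe-XO absorbance ratio 573/405 nm.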
SW480 rerep: DNA re-replication induction in SW480 cells | SW480 DNA re-replication, Hoechst DNA content imaging, 48 h | Potency, µM (doses to about 46.1 µM), for inactives: at the highest dose re-replication activation, usual class: activators | actives 1.8% (n = 340,000) | AID 624297; also: % of control where 0% means no effect; nearly all actives have a fitted effect of over 55% in size
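First, 250 cells per well were seeded. Next, compound or vehicle (23 nL) was pinned in, plates sat 48 hr at 37 C. Finally Hoechst was added for 40 min before fluorescence scanning.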
KB-V1 MDR tox: KB-V1 MDR subline cytotoxicity; KB-V1 MDR cells viability, CellTiter-Glo, 72 h; Potency, µM (titrated, usually from 46.1 µM), most hits filed as cytotoxic; actives 3.4% (n = 400,000); AID 1347076; also: % is scaled to controls: 0 for no effect and ±100 for the full control effect; nearly all actives have a fitted effect of over 60% in size
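Cytotoxicity toward P-gp-expressing KB-V1 cells was determined as loss of CellTiter-Glo luminescence after 72 h at 37 degrees C. Compounds were tested in quantitative HTS format across a concentration range, with curves fitted to normalized data.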
PINK1 modulator: modulators of PINK1 expression; PINK1 immunofluorescence, high-content cytometry, 24 h; actives 0.2% (n = 410,000); AID 624263; Potency, µM (series often up to 76.6 µM), for the others: at the highest dose activation (PINK1 increase), most hits filed as activators; active = well fitted activation curve with a large enough effect; inconclusive = small, poorly fitted or top-dose-only effect; cell line not stated here; also: % of control where 0% means no effect; nearly all actives have a fitted effect of over 65% in size
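Cells are seeded, rested 12 hours, then given compound at five concentrations or DMSO for 24 hours. After fixation, blocking and antibody staining, PINK1 amount and mitochondrial localization are scored; CCCP serves as control.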
Active calls of the source: *; ! = not active in a repeat; [ ] = remark or other dose. Unless noted, calls follow the shape of the dose curve; as a rule, active = well fitted curve in the direction sought with a large enough effect; inconclusive = small, poorly fitted or top-dose-only effect, or another doubt; inactive = no such curve, though single readings can be large; an effect the other way counts as inactive or inconclusive. Potency is read from the fitted curve at half-maximal effect.

CCOC(=O)CSC1=C(C#N)C(c2ccc3c(c2)OCO3)CC(=O)N1 (stereo unspecified) was read as MCF10A rereplic inconclusive, KB-3-1 tox 7.3µM*, ALOX12 inh -3%, SW480 rerep inconclusive, KB-V1 MDR tox inconclusive and PINK1 modulator 9%.
CCOC(=O)NC(NC(=S)Nc1ccc(OC)cc1)C(Cl)(Cl)Cl (stereo unspecified) was read as MCF10A rereplic -3%, KB-3-1 tox inactive, ALOX12 inh -15%, SW480 rerep 24%, KB-V1 MDR tox inactive and PINK1 modulator 3%.
`CC(C)(C)c1nc2cc(Cl)c([N+](=O)[O-])cc2o1` gave MCF10A rereplic inconclusive, KB-3-1 tox inconclusive, ALOX12 inh 1%, SW480 rerep -7%, KB-V1 MDR tox inconclusive and PINK1 modulator 14µM*.
`Cc1ccn2c(NC3CCCC3)c(-c3ccncc3)nc2c1` gave MCF10A rereplic 3%, KB-3-1 tox inactive, ALOX12 inh -8%, SW480 rerep -26%, KB-V1 MDR tox inactive and PINK1 modulator 1%.
For c1cncc(-c2nc(Oc3cccc4ccccc34)c3ccccc3n2)c1 the results were ALOX12 inh -11%.
Screening CN(C)CCOC(=O)CCCCCCCCC(=O)OCCN(C)C returned MCF10A rereplic -1%, KB-3-1 tox inactive, ALOX12 inh 0%, SW480 rerep 3.7µM*, KB-V1 MDR tox inactive and PINK1 modulator 2%.
Screening COc1cc(-c2noc(C)c2-c2ccc3[nH]ccc3c2)cc(OC)c1OC returned MCF10A rereplic inconclusive, KB-3-1 tox 1.8µM*, SW480 rerep 2.6µM*, KB-V1 MDR tox 1.8µM*! and PINK1 modulator 6%.
Screening COc1ccc(N(CC(=O)N/N=C/c2ccc(-c3ccc([N+](=O)[O-])cc3)o2)S(=O)(=O)c2ccc(C)cc2)cc1Cl returned MCF10A rereplic inconclusive, KB-3-1 tox inactive, ALOX12 inh 100%, SW480 rerep inconclusive, KB-V1 MDR tox inactive and PINK1 modulator -2%.
For CCN(C(=O)CN1CCC(c2cc3ccccc3[nH]2)CC1)C1CC1 the results were ALOX12 inh -13%.
For COc1ccc(CN2CC(Oc3ccc(F)c(C)c3)C2)cc1 the results were ALOX12 inh 45%[176 µM].
For CCN(CC)CCN1CCn2c3c(c4cc(C)ccc42)CCCC31 (stereo unspecified) the results were MCF10A rereplic 4.1µM*, KB-3-1 tox inactive, ALOX12 inh -16%, SW480 rerep 15µM*, KB-V1 MDR tox inactive and PINK1 modulator 4%.
For O=C(NNC(=S)NC(=O)c1ccccc1[N+](=O)[O-])c1ccccc1[N+](=O)[O-] the results were MCF10A rereplic 7%, KB-3-1 tox inconclusive, ALOX12 inh -17%[57.4 µM], SW480 rerep 2%, KB-V1 MDR tox inactive and PINK1 modulator 3%[38.3 µM].
O=C(NCCOc1ccccc1)c1n[nH]c(=O)c2ccccc12 was read as MCF10A rereplic 20%, KB-3-1 tox inactive, ALOX12 inh 28%, SW480 rerep -3%, KB-V1 MDR tox 23µM* and PINK1 modulator -4%[38.3 µM].
O=C(NCc1cccnc1)c1ccc(-c2ccc(Cl)cc2)o1 was read as MCF10A rereplic -5%, KB-3-1 tox inactive, ALOX12 inh inconclusive, SW480 rerep -49%, KB-V1 MDR tox inactive and PINK1 modulator 2%.
Screening CCOC(=O)c1cccc(NC(=O)/C=C/c2ccc3c(c2)OCO3)c1 returned MCF10A rereplic 9.2µM*, KB-3-1 tox 10µM*, ALOX12 inh 19%, SW480 rerep 3%, KB-V1 MDR tox inconclusive and PINK1 modulator 12%.
`COc1ccc(N2CCN(C(c3cccc(OC)c3OC)c3nnnn3C3CCCC3)CC2)cc1` (stereo unspecified) gave MCF10A rereplic inconclusive, KB-3-1 tox inactive, ALOX12 inh inconclusive, SW480 rerep 13µM*, KB-V1 MDR tox inactive and PINK1 modulator 2%.
Cc1ccc2nc(-c3ccncc3)cc(C(=O)NCc3cccnc3)c2c1 was read as ALOX12 inh 6%.
Screening O=C(NCc1ccc(C(F)(F)F)cc1)c1n[nH]c2c1CCCC2 returned ALOX12 inh 95%.
Screening Cc1nn2c(c1-c1ccccc1N1CCCC1)N(C(=O)COc1ccccc1)CCC2 returned ALOX12 inh 131%[176 µM].
`O=S(=O)(c1cccc(Cl)c1)N1CCN(Cc2coc(-c3cccs3)n2)CC1` gave ALOX12 inh -28%.
Screening COc1cc2c3nnc(-c4ccccc4)c-3cn(Cc3ccc(F)cc3)c2cc1OC returned MCF10A rereplic inconclusive, KB-3-1 tox inactive, ALOX12 inh inconclusive, SW480 rerep 18µM*, KB-V1 MDR tox inactive and PINK1 modulator 2%.
CCOC(=O)c1cc(-c2ccc(/C=N\n3cnnc3)o2)ccc1Cl was read as MCF10A rereplic -6%, KB-3-1 tox inactive, ALOX12 inh 31%, SW480 rerep -1%, KB-V1 MDR tox inactive and PINK1 modulator 3%.
For COc1ccc(CNC(=O)c2csc(NCc3ccccc3)n2)cc1 the results were ALOX12 inh 30%.
For COc1ccc(S(=O)(=O)N(C)CC(=O)Nc2ccccc2C(F)(F)F)cc1Cl the results were MCF10A rereplic -10%, KB-3-1 tox inactive, ALOX12 inh -32%, SW480 rerep -1%, KB-V1 MDR tox 15µM* and PINK1 modulator 5%[38.3 µM].
For O=C(NCCO)c1nc(-c2ccc(COc3ccc4c(c3)OCO4)cc2)no1 the results were ALOX12 inh -10%.
`COc1ccc2c(c1)nc(SCC(=O)c1ccc(Br)s1)n2C` gave MCF10A rereplic 15µM*, KB-3-1 tox inactive, ALOX12 inh inconclusive, SW480 rerep inconclusive and KB-V1 MDR tox inconclusive.
CC1CC(C)CN(S(=O)(=O)c2ccc(C(=O)Nc3nnc(C4CC4)o3)cc2)C1 (stereo unspecified) was read as MCF10A rereplic 18%, KB-3-1 tox inconclusive, ALOX12 inh 0%, SW480 rerep 17%, KB-V1 MDR tox 5.2µM* and PINK1 modulator 1%.
`CC1CC(C)CN(c2nc(NCc3ccco3)nc(N)c2[N+](=O)[O-])C1` (stereo unspecified) gave MCF10A rereplic inconclusive, KB-3-1 tox inconclusive, ALOX12 inh -29%, SW480 rerep 6%, KB-V1 MDR tox inconclusive and PINK1 modulator 1%.
`O=c1[nH]c(=O)n([C@@H]2O[C@H](CO)[C@@H](O)[C@H]2O)cc1F` gave KB-3-1 tox inconclusive, KB-V1 MDR tox inconclusive and PINK1 modulator 2%.
Screening Oc1ccc(/C=N/Nc2ccnc3cc(Cl)ccc23)cc1O returned MCF10A rereplic 23%, KB-3-1 tox inactive, ALOX12 inh inconclusive, SW480 rerep 16µM*, KB-V1 MDR tox inactive and PINK1 modulator -1%.

Assay outcomes (PubChem BioAssay)
